Z-score data for 59 molecules are collected here from PubChem BioAssay AID488969 (Vanderbilt High Throughput Screening Facility, 2010).

Each structure is given as a SMILES string. Whole data set: some 110,000 compounds, median “z-score” near -0.1, cut for the highest 2% near 2. This excerpt belongs to a sample that is enriched for the highest values. Calls of active or inactive are those of the source.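 How the source made its calls: active means z-score in the third read window above 3 or below -3; inactive means the rest.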

Sequence of Metabotropic glutamate receptor 8 (Rattus norvegicus) (P70579 whole entry, looked up): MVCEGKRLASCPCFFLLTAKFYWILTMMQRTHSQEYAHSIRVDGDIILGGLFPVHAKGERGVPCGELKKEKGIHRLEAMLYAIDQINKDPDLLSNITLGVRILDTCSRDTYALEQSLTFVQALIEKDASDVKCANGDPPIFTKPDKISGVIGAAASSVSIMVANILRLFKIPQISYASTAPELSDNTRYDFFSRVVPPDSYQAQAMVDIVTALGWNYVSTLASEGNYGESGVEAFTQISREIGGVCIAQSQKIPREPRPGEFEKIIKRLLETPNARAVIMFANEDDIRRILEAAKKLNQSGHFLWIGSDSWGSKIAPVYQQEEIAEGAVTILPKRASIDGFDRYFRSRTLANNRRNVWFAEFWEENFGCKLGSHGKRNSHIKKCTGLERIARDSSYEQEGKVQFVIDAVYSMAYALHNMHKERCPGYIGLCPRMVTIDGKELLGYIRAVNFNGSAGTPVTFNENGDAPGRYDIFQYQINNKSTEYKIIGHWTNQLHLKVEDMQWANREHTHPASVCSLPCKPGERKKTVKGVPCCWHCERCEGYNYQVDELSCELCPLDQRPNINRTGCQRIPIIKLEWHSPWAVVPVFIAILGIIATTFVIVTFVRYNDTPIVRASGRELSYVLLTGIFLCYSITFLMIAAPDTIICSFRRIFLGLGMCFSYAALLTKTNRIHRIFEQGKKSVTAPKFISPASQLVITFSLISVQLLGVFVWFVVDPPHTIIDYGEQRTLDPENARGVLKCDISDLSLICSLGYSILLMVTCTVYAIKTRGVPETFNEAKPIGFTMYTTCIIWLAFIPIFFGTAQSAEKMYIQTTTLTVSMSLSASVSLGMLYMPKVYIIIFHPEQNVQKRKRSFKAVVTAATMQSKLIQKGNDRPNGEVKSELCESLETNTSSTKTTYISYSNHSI

This experiment addresses Metabotropic glutamate receptor 8 (Rattus norvegicus) (UniProt P70579). Briefly: rat mGluR8 modulators via GIRK flux, primary screen, cell-based, thallium flux, HTS (AID 488969). The conditions noted are these: HEK293 rat mGluR8, GIRK (G protein-gated inwardly rectifying potassium channel) thallium flux, FluoZin2; at 10 µM; stronger effect = higher value; submaximal glutamate (EC20) added with thallium.
Molecule `CCOc1ccccc1N1CCN(Cc2cccc(OC)c2O)CC1` yielded a z-score of -0.0607.

Molecule `COc1ccc(C2C(C(N)=O)=C(C)Nc3nc(-c4ccccc4OC)nn32)cc1OC` (centres undefined) came in with a z-score of 0.317.

`CCOC(=O)c1c(-c2ccccc2)oc2ccc(OC)cc12`: the z-score is 0.0333.

Take `Cc1cc(O)c(C(C[N+](=O)[O-])c2ccc(Cl)cc2)c(=O)o1` (centres undefined): the z-score is 0.103.

For the molecule `Cc1ccc(/C=C/C(=O)c2ccc(C)cc2)cc1`, the z-score was found to be 0.025.

In the case of `Fc1ccccc1NC(=S)N/N=C/c1ccccc1Br`, the z-score is 13.4 (active).

`CCCn1c(=O)[nH]c2ccccc21`: the z-score is -0.219.

In turn, `C=CCN1C(=O)C2C(C(=O)NC3CCCCC3)C3C=CC2(O3)C1C(=O)NC1CCCC1` (centres undefined) gave a z-score of -0.014.

Molecule `Cc1nnc(SCc2nc(N)nc(Nc3ccccc3)n2)s1` returned a z-score of -0.209.

Regarding `CC(C)OC(=O)CC12CN3CN(C1)CC(CC(=O)OC(C)C)(C3)C2=O`, the z-score is 3.43 (active).

Take `Cc1cc(C)nc(NC(=O)CCC2CCCC2)c1`: the z-score is -0.0409.

As for `CC(=O)N1CCC2(CC1)C(C#N)=C(N)OC1=C2C(=O)CC(C)(C)C1`, the z-score worked out at 0.05.

For `O=C1NC(=O)/C(=C\c2ccc(Sc3ccc(Cl)cc3)o2)N1`, the z-score came out at -0.263.

Consider `CC1CN(S(=O)(=O)c2ccc(C(=O)Nc3nnc(-c4ccc5c(c4)CCCC5)o3)cc2)CC(C)O1` (centres undefined), for which the z-score turned out to be 2.42.

Consider `COc1ccc(OC)c(C(=O)CSc2nccc(-c3ccc(Br)cc3)n2)c1`, for which the z-score was -0.268.

The molecule `CNC(=O)CN1C(=O)CSc2ncccc21` registered a z-score of 0.227.

Consider `COC(=O)c1sccc1NC(=O)Cc1ccc(Br)cc1`, for which the z-score is -0.0914.

As to `CCOC(=O)c1oc2ccccc2c1NC(=O)COc1ccc(F)cc1`, the z-score was -0.456.

`COC(=O)c1ccc2c(=O)n(CC3CCCO3)c(=S)[nH]c2c1` (centres undefined): the z-score is 7.72 (active).

`Cc1ccc(C(=O)O/N=C/c2ccc3c(c2)OCO3)cc1` gave a z-score of -0.102.

`CC(=O)Nc1ccc(Sc2ncccc2C(=O)Nc2cc(Cl)cc(Cl)c2)cn1` returned a z-score of 0.0331.

As to `CN(C)c1ccc(CN(C(=O)COc2ccccc2)C2CCS(=O)(=O)C2)cc1` (centres undefined), the z-score was -0.709.

`CCOc1cc(C(=S)N2CCOCC2)ccc1OS(=O)(=O)c1ccccc1`: the z-score was found to be -0.19.

`Cc1cc(NC(=O)c2cnc3ccccn3c2=O)no1` showed a z-score of -0.108.

As to `Cn1c(Cc2ccccc2)nnc1SCC(=O)NC1CCCCC1`, the z-score was 0.0891.

In the case of `Cc1ccc(S(=O)(=O)NC2CCCC2)cc1C`, the z-score was -0.157.

Molecule `O=C(Cc1ccc(Cl)cc1)Nc1ccc(N2CCN(C(=O)c3ccco3)CC2)cc1` had a z-score of 0.107.

`CCOC(=O)NC1(C(F)(F)F)NC(=O)N(C2CCCCC2)C1=O` (centres undefined) registered a z-score of 2.9.

On to `CCOC(=O)C1[C@H]2C(=O)N(CCCOC)C[C@]23C=C[C@H]1O3` (some centres undefined), for which the z-score worked out at -0.0146.

Take `CCOC(=O)Nc1nnc(-c2ccc(OC)cc2)s1`: the z-score is 0.0823.

The molecule `CCCCN(CCCC)CCn1cnc2c([nH]c3ccc(OC)cc32)c1=O` gave a z-score of 0.258.

`Cc1ccc(S(=O)(=O)N2CCN(C3CC(=O)N(Cc4ccccc4)C3=O)CC2)cc1C` (centres undefined) had a z-score of -0.767.

As for `CCN(CC)CCNC(=O)C12CC3CC(C)(CC(C)(C3)C1)C2`, the z-score was determined as 0.873.

As to `Cc1ccc(NC(=S)N/N=C/c2c(Cl)cccc2Cl)c(C)c1`, the z-score is 9.31 (active).

Take `COc1ccccc1C(c1nnnn1CCc1ccccc1)N1CCN(c2ccccc2)CC1` (centres undefined): the z-score was -0.00308.

In the case of `CC12CC3(C)CC(C)(C1)CC(C(=O)NC(=S)NC(C)(C)C)(C2)C3`, the z-score came out at 0.0601.

`CCOC(=O)c1nn(-c2ccc(OCC)cc2)c(C)c1C(C)=O` yielded a z-score of 0.0801.

With `COC(=O)c1cccc(CSc2nnc(C)s2)c1`, the z-score was -0.565.

`COc1cc(S(=O)(=O)N(Cc2ccccc2)Cc2ccccn2)ccc1-n1cnnn1`: the z-score is -0.0596.

`COc1ccc(-n2c(C)nc3cc(C(=O)NCc4ccc5c(c4)OCO5)ccc32)cc1` registered a z-score of -0.347.

For the molecule `CCn1c(=NC(=O)CSC(C)=O)sc2cc(OC)ccc21`, the z-score was 0.477.

Take `C[N+]1(CC2COC3(CCCCC3)O2)CCCC1` (centres undefined): the z-score was -0.214.

Regarding `Cc1cc(=O)oc(C)c1C(=O)N1CCN(C(c2ccccc2)c2ccccc2)CC1`, the z-score was 0.596.

`CC(C)(C)c1ccc(C(=O)NC(=S)Nn2cnnc2)cc1`: the z-score is 3.11 (active).

Take `COc1ccc(Nc2nc(C)cc(C)c2C#N)cc1OC`: the z-score was 6.74 (active).

On to `O=C(Nc1nnc(-c2ccccn2)o1)c1ccc(Br)cc1`, for which the z-score is 2.32.

The molecule `CCOC(=O)C1CCCN(C(=O)c2cc3c(C)nc4ccccc4c3o2)C1` (centres undefined) came in with a z-score of -0.243.

`CCc1ccc(-c2nc(CN3CCC(C(=O)N4CCN(c5ccccc5)CC4)CC3)c(C)o2)cc1` displayed a z-score of 2.2.

The molecule `Cn1cc(Cl)c(C(=O)Nc2nc3ccc(Cl)cc3s2)n1` registered a z-score of 0.119.

In the case of `CC1CN(C(=O)C2CCCCC2)C(C)CN1C(=O)C1CCCCC1` (centres undefined), the z-score was 11.1 (active).

The molecule `Cn1c(=O)cc(SCC(=O)NCC2CCCO2)c2ccc(Cl)cc21` (centres undefined) registered a z-score of 0.0952.

Molecule `Cc1ccc(CSc2ccc(-c3ccco3)nn2)cc1` had a z-score of 0.361.

Molecule `CC(=O)c1sc(Nc2nc3ccc(F)cc3s2)nc1C` showed a z-score of 0.302.

Molecule `COC(=O)c1sccc1NC(=O)CSc1cc(Cl)ccc1Cl` gave a z-score of -0.165.

In the case of `CC(C)c1nc(N2CCOCC2)c(C#N)c2c1CCCC2`, the z-score was 6.82 (active).

Take `O=C(COC(=O)c1cccc([N+](=O)[O-])c1)NCc1ccc2c(c1)OCO2`: the z-score is -0.0402.

With `COC(=O)Nc1ccc(OCc2ccccc2)cc1`, the z-score was 0.466.

Take `CC1(C)CC(=O)C/C(=N\NC(=O)Cc2ccccc2)C1`: the z-score is -0.224.

Molecule `CCCNC(=S)Nc1ccc(Cl)cc1Cl` returned a z-score of -0.0325.
